{
  "source": "PubChem BioAssay (EPA / NIEHS)",
  "note": "The source made the active and inactive calls. How the source made its calls: active means hit-call score of the fitted dose curve at least 0.9, where 1 is the maximum; inactive means score below 0.9.",
  "data": [
    {"read-out": "Urokinase-type plasminogen activator receptor (uPAR), PLAUR (gene 5329)", "experiment": "BSK_BE3C_uPAR: BioMAP Diversity Plus: BE3C Assay for Urokinase-type plasminogen activator receptor (uPAR) Biomarker Activity (AID 2283039);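 on outcome: cells exposed to compound for one day before measurement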", "details": "primary human bronchial epithelial cells; actives raise or lower the signal", "procedure,_shortened": "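uPAR levels were measured by ELISA after 24 h compound treatment of primary human bronchial epithelial cells, fitted in both directions relative to DMSO. Parallel SRB staining served as the cytotoxicity read-out.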", "values": [
      {"compound": "CS(=O)(=O)c1ccc([C@@H](C[C@H]2CCC(=O)C2)C(=O)Nc2cnccn2)cc1Cl", "outcome": "inactive"},
      {"compound": "O=C(O)CN(CC(=O)O)CC(=O)O", "outcome": "inactive"},
      {"compound": "CC1(C)C(=O)NC(=O)N1CO", "outcome": "inactive"},
      {"compound": "CC(C)c1cccc(C(C)C)c1NC(=O)NS(=O)(=O)c1cc(C(C)(C)O)co1", "outcome": "inactive"},
      {"compound": "CCCC(=O)O", "outcome": "inactive"},
      {"compound": "C=CCCCCCCCCCCCC", "outcome": "inactive"},
      {"compound": "CCCCC(CC)COP(=O)(OCC(CC)CCCC)OCC(CC)CCCC", "note": "(stereo not drawn)", "outcome": "inactive"},
      {"compound": "NC1CCCCC1", "outcome": "inactive"},
      {"compound": "CC(=O)CC(c1ccccc1)c1c(O)c2ccccc2oc1=O", "note": "(stereo not drawn)", "outcome": "inactive"},
      {"compound": "C=CCc1ccc(OC)c(OC)c1", "outcome": "inactive"},
      {"compound": "CC(C)OC(=O)C(C)(C)Oc1ccc(C(=O)c2ccc(Cl)cc2)cc1", "outcome": "inactive"},
      {"compound": "CCCCCCCCCC[N+](C)(C)[O-]", "outcome": "inactive"},
      {"compound": "CCCCCCCC(=O)OC", "outcome": "inactive"},
      {"compound": "Oc1ccc(O)cc1", "outcome": "inactive"},
      {"compound": "CSc1ccc(Oc2ccc(S(N)(=O)=O)cc2CN(C)C)cc1C", "outcome": "inactive"},
      {"compound": "CCc1cc(C2=C(C(=O)O)N(c3ccccc3C(F)(F)F)S(=O)(=O)c3ccccc32)cc2c1OCO2", "outcome": "inactive"},
      {"compound": "NCCOCCOCCN", "outcome": "inactive"},
      {"compound": "S=c1[nH]c2ccccc2s1", "outcome": "inactive"},
      {"compound": "O=C(N[C@@H](c1ccccc1)[C@@H]1CCCCN1)c1cccc(C(F)(F)F)c1Cl", "AC50": "33.3 µM (active)"},
      {"compound": "O=C1CCCCC1", "outcome": "inactive"},
      {"compound": "Cc1ccc(C(C)(C)C)c(O)c1", "outcome": "inactive"},
      {"compound": "CCN(CC)CCOc1ccc(C(=C(Cl)c2ccccc2)c2ccccc2)cc1", "AC50": "26.3 µM (active)"},
      {"compound": "CC(=O)[C@@]1(O)CC[C@H]2[C@@H]3CCC4=CC(=O)CC[C@]4(C)[C@H]3CC[C@@]21C", "outcome": "inactive"}
    ]}
  ]
}
